Measured values taken from PubChem BioAssay.
Activity calls are given as the source filed them.

What was measured:
[1] = E. coli DRC41 culture turbidity changes, primary screen, E. coli filamentation inducer project, strain DRC41, OD650, 48 h (AID 1152);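 further: E. coli MC1000 strain DRC41 lacking acrAB efflux pump and sulA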; details: E. coli DRC41 (acrAB sulA), higher = more signal, called active from +8 up or from −8 down
[2] = small-molecule binders of probe aLefty1, primary screen, biochemical, small-molecule microarray, 635/667 nm fluorescence (AID 1153); details: higher = more signal;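 further: score merges spot fluorescence with signal-to-noise ratio from the scanned slide images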
[3] = PSAC antagonists in infected red cells, primary screen, cell-based, P. falciparum Indochina, OD700, 1 h (AID 1154); details: P. falciparum Indochina infected RBC osmotic lysis, higher = more signal, called active from +8 up or from −8 down
[4] = PSAC antagonists in infected red cells, primary screen, cell-based, P. falciparum Indochina, OD700, 2 h (AID 1155);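 further: lysis reports solute entry through the parasite surface anion channel PSAC; channel blockers reduce lysis of infected cells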; details: P. falciparum Indochina infected erythrocytes, osmotic lysis OD700; higher = more signal, called active from +8 up or from −8 down
[5] = osmotic lysis modulators in infected erythrocytes, primary screen, PSAC antagonist project, cell-based, P. falciparum Indochina, OD700, 3 h (AID 1156); details: higher = more signal, called active from +8 up or from −8 down
[6] = PSAC antagonists in infected red cells, primary screen, cell-based, P. falciparum Indochina, OD700, 18 h (AID 1157); details: P. falciparum Indochina infected erythrocytes, osmotic lysis OD700, 18 h; higher = more signal, called active from +8 up or from −8 down
[7] = modulators of S6 phosphorylation in cells, primary screen, cell-based, A549, cytoblot, luminescence, serum-stimulated (AID 1158); details: A549 phospho-S6 cytoblot, 5 h, higher = more signal;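 further: serum-stimulated A549 lung adenocarcinoma cells; signal is phosphorylated S6 detected by cytoblot immunostaining with HRP secondary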
[8] = biological target: NADPH oxidase 2 (Homo sapiens) (UniProt P04839); assay: NOX2-dependent H2O2 signal modulators, primary screen, NOX inhibitor project, cell-based, HEK293-NOX2, PMA-stimulated, Amplex Red fluorescence (AID 1159); details: 45 min, higher = more signal, called active from +8 up or from −8 down; further: test concentration not given here
[9] = biological target: NADPH oxidase 4 (Homo sapiens) (UniProt Q9NPH5); assay: NOX4-dependent H2O2 signal modulators, primary screen, NOX inhibitor project, cell-based, HEK293-NOX4, tetracycline-induced, Amplex Red fluorescence (AID 1160); details: 45 min, higher = more signal, called active from +8 up or from −8 down
[10] = biological target: NADPH oxidase 5 (Homo sapiens) (UniProt Q96PH1); assay: NOX5-dependent H2O2 signal modulators, primary screen, NOX inhibitor project, cell-based, HEK293-NOX5, Amplex Red fluorescence (AID 1161); details: HEK293-NOX5, ionomycin, 45 min, higher = more signal
[11] = A549 cell viability effects, profiling panel, calcein-AM fluorescence, 48 h, basal (AID 1162); details: higher = more signal; further: test concentration not given here
[12] = adipocyte viability effects, profiling panel, cell-based, 3T3-L1 adipocytes, calcein-AM fluorescence, 48 h, basal (AID 1163); details: 3T3-L1 adipocytes viability, higher = more signal; further: test concentration not given here
[13] = HepG2 cell viability effects, profiling panel, calcein-AM fluorescence, 48 h, basal (AID 1164); details: higher = more signal; further: test concentration not given here
[14] = MM1S cell viability effects, profiling panel, calcein-AM fluorescence, 48 h, basal (AID 1165); details: higher = more signal;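 further: viability of MM1S multiple myeloma cells under basal unstimulated conditions; test concentration not given here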
[15] = basal RPMI8226 viability, no added stimulus, profiling panel, cell-based, calcein-AM fluorescence, 48 h, PK04 Diversity Set (AID 1166); details: RPMI8226 myeloma viability, higher = more signal;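 further: cells grown under basal conditions without added stimulus; test concentration not given here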
[16] = basal HepG2 mitochondrial membrane potential changes, profiling panel, cell-based, JC-1 fluorescence, 24 h, 100 nL compound (AID 1167); details: higher = more signal; further: test concentration not given here
[17] = basal 3T3-L1 adipocyte mitochondrial potential changes, profiling panel, cell-based, JC-1 fluorescence, 3T3-L1 adipocytes, 24 h, 100 nL compound (AID 1168); details: JC-1 mitochondrial fluorescence, higher = more signal, called active from +8 up or from −8 down; further: test concentration not given here
[18] = basal RPMI8226 mitochondrial membrane potential changes, profiling panel, cell-based, JC-1 fluorescence, 24 h, 100 nL compound (AID 1169); details: RPMI8226 myeloma, JC-1 mitochondrial potential fluorescence, higher = more signal; further: test concentration not given here
[19] = basal MM1S mitochondrial membrane potential changes, profiling panel, cell-based, JC-1 fluorescence, 24 h, 100 nL compound (AID 1170); details: higher = more signal; further: test concentration not given here
[20] = A549 lung cancer cell viability effects, profiling panel, resazurin fluorescence, 24 h, PK04 Diversity Set (AID 1171); details: higher = more signal, called active from +8 up or from −8 down; further: test concentration not given here

Chain of NADPH oxidase 5 (Homo sapiens) (Q96PH1 whole entry, looked up): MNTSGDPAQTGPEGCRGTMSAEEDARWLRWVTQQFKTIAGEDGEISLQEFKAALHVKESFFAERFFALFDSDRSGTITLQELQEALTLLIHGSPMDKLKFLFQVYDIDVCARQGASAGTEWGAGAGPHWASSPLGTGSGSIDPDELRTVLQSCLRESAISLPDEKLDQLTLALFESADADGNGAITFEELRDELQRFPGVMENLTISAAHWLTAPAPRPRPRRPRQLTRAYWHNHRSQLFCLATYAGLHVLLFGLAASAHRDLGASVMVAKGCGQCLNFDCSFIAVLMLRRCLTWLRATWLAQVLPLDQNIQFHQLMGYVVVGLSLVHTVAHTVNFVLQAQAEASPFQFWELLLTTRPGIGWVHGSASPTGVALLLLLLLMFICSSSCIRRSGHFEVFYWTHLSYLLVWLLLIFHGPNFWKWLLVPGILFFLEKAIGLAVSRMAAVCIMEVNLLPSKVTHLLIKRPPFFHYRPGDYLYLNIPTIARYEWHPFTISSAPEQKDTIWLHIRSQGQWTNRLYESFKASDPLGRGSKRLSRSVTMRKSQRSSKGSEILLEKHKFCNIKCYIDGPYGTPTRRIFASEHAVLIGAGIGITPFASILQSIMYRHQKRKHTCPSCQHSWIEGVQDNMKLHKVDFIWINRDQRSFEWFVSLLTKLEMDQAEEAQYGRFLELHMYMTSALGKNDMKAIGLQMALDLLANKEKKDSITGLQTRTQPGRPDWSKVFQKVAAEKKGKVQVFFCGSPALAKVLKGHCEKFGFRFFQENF
Chain of NADPH oxidase 4 (Homo sapiens) (Q9NPH5 whole entry, looked up): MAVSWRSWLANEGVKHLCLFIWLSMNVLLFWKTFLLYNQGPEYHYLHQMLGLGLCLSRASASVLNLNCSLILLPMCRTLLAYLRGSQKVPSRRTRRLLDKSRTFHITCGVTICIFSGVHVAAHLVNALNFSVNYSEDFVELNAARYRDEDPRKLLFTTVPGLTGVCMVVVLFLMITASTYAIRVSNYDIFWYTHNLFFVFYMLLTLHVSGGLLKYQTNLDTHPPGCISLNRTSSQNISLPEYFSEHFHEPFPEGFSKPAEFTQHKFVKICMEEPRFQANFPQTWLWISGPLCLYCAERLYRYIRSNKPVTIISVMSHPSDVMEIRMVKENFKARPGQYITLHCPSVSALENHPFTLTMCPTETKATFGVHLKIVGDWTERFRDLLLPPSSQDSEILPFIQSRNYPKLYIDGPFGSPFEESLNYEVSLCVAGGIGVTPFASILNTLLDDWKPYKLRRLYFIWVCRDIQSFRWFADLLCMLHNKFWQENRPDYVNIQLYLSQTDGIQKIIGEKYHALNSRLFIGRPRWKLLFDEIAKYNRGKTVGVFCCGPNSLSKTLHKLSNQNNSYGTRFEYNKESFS
Chain of NADPH oxidase 2 (Homo sapiens) (P04839 whole entry, looked up): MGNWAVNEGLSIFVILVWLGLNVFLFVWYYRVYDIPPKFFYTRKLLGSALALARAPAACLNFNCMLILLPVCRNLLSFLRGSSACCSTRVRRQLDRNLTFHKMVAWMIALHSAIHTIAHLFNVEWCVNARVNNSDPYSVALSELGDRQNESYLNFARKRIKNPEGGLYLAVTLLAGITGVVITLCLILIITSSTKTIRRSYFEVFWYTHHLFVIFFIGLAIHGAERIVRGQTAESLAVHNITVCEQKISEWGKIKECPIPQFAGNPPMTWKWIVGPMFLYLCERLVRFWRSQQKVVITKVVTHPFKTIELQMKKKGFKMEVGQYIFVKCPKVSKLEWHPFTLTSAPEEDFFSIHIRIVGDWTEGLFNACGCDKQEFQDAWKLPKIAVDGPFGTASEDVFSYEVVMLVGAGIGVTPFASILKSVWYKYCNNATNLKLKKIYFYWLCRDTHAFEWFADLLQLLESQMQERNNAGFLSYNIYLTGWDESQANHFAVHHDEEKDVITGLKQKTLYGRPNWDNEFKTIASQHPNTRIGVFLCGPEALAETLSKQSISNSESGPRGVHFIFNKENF

| SMILES | z-score [1] | composite z-score [2] | z-score [3] | z-score [4] | z-score [5] | z-score [6] | z-score [7] | z-score [8] | z-score [9] | z-score [10] | z-score [11] | z-score [12] | z-score [13] | z-score [14] | z-score [15] | z-score [16] | z-score [17] | z-score [18] | z-score [19] | z-score [20] |
| --- | --- | --- | --- | --- | --- | --- | --- | --- | --- | --- | --- | --- | --- | --- | --- | --- | --- | --- | --- | --- |
| C=C[C@@H](C)[C@H](OC(=O)Nc1ccc(SC)cc1)c1ccc(OCCO)cc1 | -0.605 (inactive) | -0.33 | 27.9 (active) | 12 (active) | 3.4 (inactive) | 1.75 (inactive) | 2.17 | -0.329 (inactive) | -0.14 (inactive) | -0.18 | -0.848 | 0.54 | 0.0237 | 0.191 | 0.794 | -0.692 | 0.396 (inactive) | 0.917 | -1.13 | -0.0363 (inactive) |
| CC(C)(C)OC(=O)CC[C@]1(C(=O)O)N=C(c2ccc(OCCCO)cc2)O[C@H]1c1ccccc1 | 1.11 (inactive) | -0.362 | 11.9 (active) | 1.08 (inactive) | -0.0867 (inactive) | -0.284 (inactive) | 0.733 | 0.643 (inactive) | 0.228 (inactive) | 1.68 | -0.078 | 0.155 | -0.0903 | 0.55 | -0.135 | 0.367 | 0.721 (inactive) | -0.0713 | -0.513 | 0.16 (inactive) |
| COC(=O)[C@@]1(Cc2ccc(OC)cc2)[C@H]2c3cc(C(=O)N4CCCC4)n(CCc4cc5ccccc5[nH]4)c3C[C@H]2CN1C(=O)c1ccccc1 | -1.31 (inactive) | 0.712 | 4.17 (inactive) | 0.852 (inactive) | 1.45 (inactive) | 1.11 (inactive) | -0.231 | 0.00439 (inactive) | 0.319 (inactive) | -3.28 | -0.596 | -0.0596 | 0.471 | -0.574 | -1.84 | 0.877 | -0.538 (inactive) | -0.922 | -1.1 | -0.0485 (inactive) |
| O=c1cccc(-c2ccc(C(F)(F)F)cc2)o1 | -1.06 (inactive) | -0.103 | 20.1 (active) | 3.36 (inactive) | -1.13 (inactive) | 1.1 (inactive) | -0.564 | 0.584 (inactive) | -2.27 (inactive) | -0.246 | -1.24 | -0.843 | -0.701 | 0.506 | -1.02 | -0.487 | 1.75 (inactive) | 0.942 | -0.507 | 0.374 (inactive) |
| C=C(C(=O)CC[C@H](OC(=O)c1cccnc1)c1cccc(OCCO)c1)C(C)C | 0.184 (inactive) | 0.0327 | 14.4 (active) | 2.83 (inactive) | 1.76 (inactive) | 1.04 (inactive) | -0.0915 | 0.657 (inactive) | -0.0784 (inactive) | -2.05 | 0.647 | 0.47 | -0.419 | -2.44 | -1.46 | -1.03 | 0.584 (inactive) | -0.0636 | -0.326 | 0.371 (inactive) |
| Cc1ccc(C(C)CC(O)C2C=CC3C(=O)N(c4ccccc4)C(=O)C3N2Nc2ccc(C(C)C)cc2)o1 (stereo not given) | -1.84 (inactive) | 0.629 | 1.45 (inactive) | 0.871 (inactive) | 0.948 (inactive) | 0.631 (inactive) | -1.31 | -0.831 (inactive) | -2.34 (inactive) | -3.53 | -1.12 | -0.279 | 0.137 | -1.41 | -1.19 | -2.29 | -1.44 (inactive) | -0.778 | 0.772 | -0.634 (inactive) |
| O=C1OCC=C[C@H]2OC34C=CCN(Cn5nnc6ccccc65)C(=O)[C@H]3N(CCCCCCO)C(=O)[C@@H]4[C@@H]12 (stereo not given in full) | -0.169 (inactive) | 0.32 | 1.99 (inactive) | 0.89 (inactive) | 1.15 (inactive) | 0.648 (inactive) | -0.394 | 1.77 (inactive) | -0.17 (inactive) | 2.24 | -0.4 | 0.352 | 0.226 | 1.15 | 0.447 | -0.688 | -0.0324 (inactive) | -0.638 | -0.467 | -0.402 (inactive) |
| Cc1c(NC(=O)/C(C#N)=C/C=C/c2ccccc2[N+](=O)[O-])c(=O)n(-c2ccccc2)n1C | 0.56 (inactive) | -0.184 | 2.91 (inactive) | 0.548 (inactive) | 0.681 (inactive) | 0.0839 (inactive) | -0.243 | -0.235 (inactive) | 0.0287 (inactive) | 0.657 | -1.22 | -0.355 | -1.71 | -3.09 | -2.1 | -1.76 | -0.0694 (inactive) | -0.588 | -0.994 | -1.43 (inactive) |
| CCC[C@@H]1C[C@@]1(CCC)[C@@H](NP(=O)(c1ccccc1)c1ccccc1)c1ccc(Cl)cc1 | -2.39 (inactive) | 0.0315 | 0.887 (inactive) | 0.0991 (inactive) | 0.278 (inactive) | 0.323 (inactive) | 0.0038 | -0.769 (inactive) | -1.97 (inactive) | 0.429 | -1.19 | -1.03 | -1.99 | -1.45 | -2.28 | -4.09 | -0.876 (inactive) | -0.618 | -1.81 | 0.419 (inactive) |
